In PubChem BioAssay (NCATS):
“And” between values parts separate entries of the source, which are not always exact repeats. Equal values may be shown once. Records with an inconclusive call do not appear. Where a call stands in place of a potency, no number is given. Where a structure was tested more than once in an assay, its records may differ in their call. The source made the active and inactive calls. Unless noted, the call rests on the fitted dose curve; in most records, active means well fitted curve in the direction sought with a large enough effect; inconclusive means small, poorly fitted or top-dose-only effect, or another doubt; inactive means no such curve, though single readings can be large; an effect the other way counts as inactive or inconclusive.

Assays:
[1] = target: Calcium and integrin-binding protein 1 (Homo sapiens) (UniProt Q99828); assay: Confirmatory qHTS for Identification of Calcium Integrin Binding Protein 1 (CIB1) Competitor (AID 1508617); further: nearly all actives have a fitted effect of over 65% in size; further: potency means the concentration at half of the fitted maximal effect
Chain of Calcium and integrin-binding protein 1 (Homo sapiens) (Q99828 whole entry, looked up): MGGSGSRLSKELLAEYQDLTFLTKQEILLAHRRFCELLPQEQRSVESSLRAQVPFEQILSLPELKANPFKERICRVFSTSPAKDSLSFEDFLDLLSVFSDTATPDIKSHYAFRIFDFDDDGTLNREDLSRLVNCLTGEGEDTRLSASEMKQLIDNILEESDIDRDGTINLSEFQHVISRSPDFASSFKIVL
Method in brief: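 Fluorescence polarization competition: CIB1-GST (1 uM final) in 5 mM HEPES pH 7.4, 125 mM NaCl, 5 mM CaCl2, 0.01% Tween20 preincubated 15 min RT with compound (up to 114 uM), then FITC-alphaIIb peptide (100 nM) added, 15 min RT.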

[2] = target: Calcium and integrin-binding protein 1 (Homo sapiens) (UniProt Q99828); assay: Primary qHTS for Identification of Calcium Integrin Binding Protein 1 (CIB1) Competitor (AID 1508620);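 further: GST tagged CIB1 binding a fluorescein labelled alphaIIb integrin peptide tracer; top concentration of the series differs between compounds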
Method in brief: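 Fluorescence polarization competition: GST-tagged CIB1 (1 uM final) preincubated with compound 15 min at room temperature, then FITC-labelled alphaIIb peptide (100 nM final) added. After 15 min at room temperature, polarization read at Ex 480/Em 540.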

[3] = Counterscreen qHTS for small molecule stabilizers of the endoplasmic reticulum resident proteome: GLuc-NoTag assay (AID 1508627); further: potency means the concentration at half of the fitted maximal effect
Method in brief: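 SH-SY5Y cells stably expressing constitutively secreted GLuc without SERCaMP tag, exposed to compound for 19 hr, then to 100 nM thapsigargin for 4 hr at 37C. Medium luciferase was read by coelenterazine luminescence without lysis.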

[4] = Cell Viability qHTS for small molecule stabilizers of the endoplasmic reticulum resident proteome (AID 1508629); conditions: cell viability counter-screen, 100 nM thapsigargin for final 4 h;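 further: compound exposure about 46 h in total before the viability read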
Source text: Assay Provider: Brandon K. Harvey Ph.D.
National Institute on Drug Abuse, National Institutes of Health, Baltimore, MD
Endoplasmic reticulum (ER) dysregulation is associated with human pathologies including neurodegenerative, cardiovascular, muscular, and diabetic conditions. Maintenance of ER calcium is critical for functions of the ER and its depletion can lead to loss of ER resident proteins, in a process termed exodosis. Therapeutic compounds capable of attenuating the redistribution of ER proteins under pathological conditions may slow or stop disease progression. To identify such compounds, we performed a quantitative high-throughput screen (qHTS) using the SERCaMP assay, which monitors secretion of ER resident proteins triggered by calcium depletion.
SERCaMP was initially developed as a reporter of ER calcium homeostasis using a Gaussia luciferase with a modified signal peptide and carboxy-terminus (GLuc-SERCaMP), modifications that confer secretion of the reporter in response to ER calcium depletion (Henderson et al., 2014). The assay was used to screen 9,501 compounds, including a collection of drugs approved by the FDA (US), EMA (EU), NHI (Japan), and HC (Canada) regulatory agencies (Huang et al., 2011). Since the SERCaMP reporter reflects the exodosis phenomenon (Trychta et al., 2018a), compounds identified in the screen have the potential to prevent exodosis by different mechanisms such as stabilizing ER calcium or augmenting ERS retrieval.
1. Henderson, M.J., Wires, E.S., Trychta, K.A., Richie, C.T., and Harvey, B.K. (2014). SERCaMP: a carboxy-terminal protein modification that enables monitoring of ER calcium homeostasis. Mol Biol Cell 25, 2828-2839.
2. Huang, R., Southall, N., Wang, Y., Yasgar, A., Shinn, P., Jadhav, A., Nguyen, D.T., and Austin, C.P. (2011). The NCGC pharmaceutical collection: a comprehensive resource of clinically approved drugs enabling repurposing and chemical genomics. Sci Transl Med 3, 80ps16.
3. Trychta, K.A., Back, S., Henderson, M.J., and Harvey, B.K. (2018a). KDEL Receptors Are Differentially Regulated to Maintain the ER Proteome under Calcium Deficiency. Cell Rep 25, 1829-1840 e1826.
SEQUENCE No. (1, 2, 3, etc.); […] (e.g., Cells, Incubation, Reagent, etc.); VALUE and DESCRIPTION.
1; Reagent; 5 uL; 1000 SH-SY5Y cells per wells
3; Compound; 23 nL; Control inhibitor / compound library
5; Reagent; 100 nM; Thapsigargin
7; Reagent; 5 uL; CellTiter-Glo (Promega)
8; Time; 10 min; room temperature
9; Detection; Luminescence; ViewLux imaging system
NOTES (numbers refer to sequence above)
1; SH-SY5Y human neuroblastoma cells stably expressing GLuc-SERCaMP (SH-SY5Y-GLuc-ASARTDL) cells were seeded in 1,536 well white tissue culture treated plates (Corning, Cat# 7464) in DMEM-high glucose-sodium pyruvate (ThermoFisher Scientific, Cat #10569) supplemented with 10% bovine growth serum (Hyclone), 10 U/ml penicillin (Gibco), 10 ug/ml streptomycin (Gibco), and 20 mM HEPES.
2; Assay plates were incubated for 5 hr at 37C in a humidified incubator containing 5% CO2.
3; qHTS libraries (23 nl, final concentrations of 1.53 uM, 7.67 uM, 38.3 uM) or controls (neutral control: DMSO, positive control: dantrolene) were added using a Kalypsis pin-tool Robotic System equipped with 1536 pinheads.
4; Cells were then incubated for 42 hours at 37C, 5% CO2.
5; Thapsigargin was added at 100 nM to deplete ER calcium stores.
6; Cells were incubated for 4 hr (37C, 5% CO2).
7; Cell viability was measured using the CellTiter-Glo Luminescent Cell Viability Assay (Promega). Briefly, an equal volume of reagent was added to each well. Plates were rotated for 2 min.
8; Assay plates were incubated for 10 min at room temperature.
9; Luminescence was measured using a ViewLux CCD imaging system (Perkin Elmer) equipped with clear filters.

[5] = Primary qHTS for small molecule stabilizers of the endoplasmic reticulum resident proteome: Secreted ER Calcium Modulated Protein (SERCaMP) assay (AID 1508630); further: potency means the concentration at half of the fitted maximal effect
Method in brief: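 GLuc-SERCaMP-expressing SH-SY5Y cells, pretreated 16 h with compound, are challenged with thapsigargin to empty ER calcium stores; after 4 h, coelenterazine is added directly to the medium and luminescence is imaged.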

[6] = A High-Content qHTS Against Drug Library for the Identification of Small Molecules that Inhibit DYT1 Early Onset Primary Dystonia-Associated Cell Pathology (AID 1645839; calls by dose curve; further: potency means the concentration at half of the fitted maximal effect)
Method in brief: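 Flp-In T-REx 293 cells with tetracycline-inducible EGFP-delE hTOR1A (WT EGFP-hTOR1A as reference), 800 cells/well; compound added with tetracycline, 48 h at 37 C. Fixed, permeabilized cells imaged; %pathology (punctate TorsinA) primary, cell count counterscreen.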

[7] = target: Cytochrome P450 2D6 (Homo sapiens) (UniProt P10635); assay: Cytochrome P450 family 2 subfamily D member 6 (CYP2D6) small molecule antagonists: luciferase biochemical (cell-free) qHTS assay (AID 1645840; active means well fitted curve in the direction sought with a large enough effect in the repeat runs; an effect the other way counts as inactive or inconclusive; further: nearly all actives have a fitted effect of over 55% in size; further: potency means the concentration at half of the fitted maximal effect)
Chain of Cytochrome P450 2D6 (Homo sapiens) (P10635 whole entry, looked up): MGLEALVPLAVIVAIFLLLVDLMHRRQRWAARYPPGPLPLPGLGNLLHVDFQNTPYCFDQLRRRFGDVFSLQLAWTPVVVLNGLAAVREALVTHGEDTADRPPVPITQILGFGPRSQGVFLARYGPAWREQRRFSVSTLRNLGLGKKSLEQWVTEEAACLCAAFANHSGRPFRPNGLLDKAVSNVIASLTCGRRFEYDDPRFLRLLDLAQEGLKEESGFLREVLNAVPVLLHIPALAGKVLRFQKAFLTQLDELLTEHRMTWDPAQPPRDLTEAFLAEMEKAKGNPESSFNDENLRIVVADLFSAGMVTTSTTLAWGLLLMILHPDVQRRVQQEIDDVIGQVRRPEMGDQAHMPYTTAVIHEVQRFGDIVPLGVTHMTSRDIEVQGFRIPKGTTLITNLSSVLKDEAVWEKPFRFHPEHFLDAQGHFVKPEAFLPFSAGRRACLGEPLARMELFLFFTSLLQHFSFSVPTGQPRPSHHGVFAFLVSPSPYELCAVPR
Method in brief: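 P450-Glo luminescent screen: recombinant CYP2D6 enzyme–proluciferin substrate mix preincubated with compound 10 min at room temperature, then NADPH regeneration added for 1 h at room temperature. Detection reagent added for 20 min; luciferin light read as relative luminescence units.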

[8] = target: Calcium and integrin-binding protein 1 (Homo sapiens) (UniProt Q99828); assay: Validation qHTS for Identification of Calcium Integrin Binding protein 1 (CIB1) Competitor (AID 1508618); further: potency means the concentration at half of the fitted maximal effect
Method in brief: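 CIB1-GST (1 uM final) in 5 mM HEPES pH 7.4, 125 mM NaCl, 5 mM CaCl2, 0.01% Tween20 was preincubated 15 min at room temperature with compound (up to 114 uM), then FITC-alphaIIb peptide (100 nM) added for 15 min; fluorescence polarization read.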

[9] = Confirmatory qHTS for small molecule stabilizers of the endoplasmic reticulum resident proteome: Secreted ER Calcium Modulated Protein (SERCaMP) assay (AID 1508628); further: potency means the concentration at half of the fitted maximal effect; nearly all actives have a fitted effect of over 40% in size
Method in brief: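 SH-SY5Y cells stably expressing GLuc-SERCaMP, treated 16 h with compound (primary 1.53, 7.67, 38.3 uM; confirmation 11 concentrations, up to 76.6 uM), then 100 nM thapsigargin for 4 h. Secreted Gaussia luciferase in medium read by coelenterazine luminescence.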

| Compound | Potency [1] | outcome [2] | Potency [3] | max response [4] | Potency [5] | Potency [6] | Potency [7] | Potency [8] | Potency [9] |
| --- | --- | --- | --- | --- | --- | --- | --- | --- | --- |
| COc1ccc2nc(S(=O)Cc3ncc(C)c(OC)c3C)[nH]c2c1 (stereo not drawn) | 39.8 µM (active) | inactive | inactive | -2.62% (inactive) | inactive | inactive | inactive |  |  |
| Cc1cc2c(C(C)C)c(O)c(O)c(C=O)c2c(O)c1-c1c(C)cc2c(C(C)C)c(O)c(O)c(C=O)c2c1O | 3.16 µM (active) and 28.2 µM (active) |  |  |  | inactive |  |  | 22.4 µM (active) |  |
| Cn1cnc([N+](=O)[O-])c1Sc1ncnc2nc[nH]c12 |  | inactive |  |  | inactive | 35.5 µM (active) and inactive | inactive | inactive |  |
| Cc1cn[nH]c1 |  | inactive |  |  | inactive | inactive |  | inactive |  |
| Nc1ccc(S(=O)(=O)Nc2ccnn2-c2ccccc2)cc1 |  | inactive |  |  | inactive | inactive | inactive | inactive |  |
| CCCc1nn(C)c2c(=O)[nH]c(-c3cc(S(=O)(=O)N4CCN(C)CC4)ccc3OCC)nc12 |  | inactive |  |  | inactive | inactive | inactive | inactive |  |
| NC[C@H](O)c1ccc(O)c(O)c1 | inactive | inactive |  |  | inactive | inactive | inactive | inactive |  |
| O=C(Nc1nc2ccccc2n1CCN1CCOCC1)c1cccc([N+](=O)[O-])c1 |  | inactive |  |  |  |  |  | inactive |  |
| CCOC(=O)N1CCC(=C2c3ccc(Cl)cc3CCc3cccnc32)CC1 |  | inactive | 35.5 µM (active) |  | inactive |  |  | inactive |  |
| N[C@@H]1CONC1=O |  | inactive |  |  | inactive | inactive | inactive | inactive |  |
| C1COC(NC(C2CC2)C2CC2)=N1 |  | inactive |  |  | inactive | inactive |  | inactive |  |
| OC(CN1CCC(Cc2ccc(F)cc2)CC1)c1ccc(Cl)cc1 (stereo not drawn) |  | inactive | 17.8 µM (active) | -25.9% (inactive) | inactive | inactive | 15.5 nM (active) and 53.5 nM (active) | inactive |  |
| CC(C[N+](C)(C)C)OC(N)=O (stereo not drawn) |  | inactive |  |  | inactive | inactive | inactive | inactive |  |
| CC(=O)Oc1ccccc1C(=O)O |  | inactive |  |  | inactive | inactive | 15.5 µM (active) | inactive |  |
| Cc1[nH]c(=O)c(C#N)cc1-c1ccncc1 |  | inactive |  |  | inactive | inactive | inactive | inactive |  |
| O=c1n(CCCN2CCN(c3cccc(Cl)c3)CC2)nc2ccccn12 |  | inactive |  |  | inactive | inactive |  | inactive |  |
| CC(C)NCC(O)COc1ccc(COCCOC(C)C)cc1 (stereo not drawn) |  | inactive |  |  | inactive | inactive | inactive | inactive |  |
| O=C(O)CCc1ccc(NCc2cccc(Oc3ccccc3)c2)cc1 |  | inactive |  |  | inactive |  |  | inactive |  |
| Clc1cccc(Cl)c1NC1=NCCN1 |  | inactive |  |  | inactive | inactive |  | inactive |  |
| O=c1[nH]cnc2[nH]ncc12 |  | inactive |  |  | inactive | inactive | inactive | inactive |  |
| c1ccc([C@H]2CN3CCSC3=N2)cc1 |  | inactive |  |  | inactive | inactive | 30.9 µM (active) | inactive |  |
| CC(C)C[C@H](NC(=O)[C@@H](O)[C@H](N)Cc1ccccc1)C(=O)O |  | inactive |  |  | inactive |  |  | inactive |  |
| Nc1nc2ccc(OC(F)(F)F)cc2s1 |  | inactive |  |  | inactive | inactive |  | inactive |  |
| CCC(C)N(C)C(=O)c1cc2ccccc2c(-c2ccccc2Cl)n1 (stereo not drawn) |  | inactive |  |  | inactive |  |  | inactive |  |
| CCCC(CCC)C(=O)O |  | inactive |  |  | inactive | inactive | inactive | inactive |  |
| O=C1CCCC2=C1C(c1[nH]ncc1Cl)N=C(Nc1nc3ccccc3o1)N2 (stereo not drawn) | inactive | inactive |  |  | inactive |  |  |  |  |
| OC(CCN1CCCCC1)(c1ccccc1)C1CC2C=CC1C2 (stereo not drawn) |  | inactive | inactive | 24.4% (inactive) | 10 µM (active) | inactive | 1.23 µM (active) | inactive | 15.8 µM (active) and 22.4 µM (active) |
| Cc1oncc1C(=O)Nc1ccc(C(F)(F)F)cc1 |  | inactive |  |  | inactive | inactive |  | inactive |  |
